{"source": "the supplement of paper PMC11732987", "about": "“Enantioselective OTUD7B fragment discovery through chemoproteomics screening and high-throughput optimisation” (Communications Chemistry, 2025)", "test_in_all_cases": "log2 ratio of Biotin-Ahx-Ub-VS probe labelling (fragment/DMSO); higher = less target engagement (more negative = stronger competition), active = hit call of the paper (q ≤ 0.05, log2 ratio ≤ -1)", "conditions_in_all_cases": "compound concentration: 200 uM; treatment time: 3 h", "key": {"OTUD6B": {"target": "T1, OTUD6B (UniProt Q8N6M0)", "T1 sequence (whole entry)": "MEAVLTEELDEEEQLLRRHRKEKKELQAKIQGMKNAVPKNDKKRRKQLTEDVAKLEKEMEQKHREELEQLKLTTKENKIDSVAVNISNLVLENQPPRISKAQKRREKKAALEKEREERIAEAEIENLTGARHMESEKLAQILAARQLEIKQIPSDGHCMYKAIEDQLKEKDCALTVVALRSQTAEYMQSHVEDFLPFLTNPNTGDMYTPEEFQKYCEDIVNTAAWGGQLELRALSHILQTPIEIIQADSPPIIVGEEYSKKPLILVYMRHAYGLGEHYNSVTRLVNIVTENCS", "method_in_brief": "(§1)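 Using Biotin-Ahx-Ub-VS at 0.5 µM final for 1 h, DUBs were labelled in HEK293T lysate (495 µg per sample) that had first been treated in triplicate with fragment at 200 µM or vehicle for 3 h. NeutrAvidin enrichment, LysC and trypsin digestion and diaPASEF LC-MS/MS followed. Spectronaut label-free quantities were global-median-normalised. Values are average log2 fragment/vehicle ratios by unpaired t-test, using proteins with ≥2 unique peptides.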"}, "OTUD7B": {"target": "T2, OTUD7B (UniProt Q6GQQ9)", "T2 sequence (whole entry)": "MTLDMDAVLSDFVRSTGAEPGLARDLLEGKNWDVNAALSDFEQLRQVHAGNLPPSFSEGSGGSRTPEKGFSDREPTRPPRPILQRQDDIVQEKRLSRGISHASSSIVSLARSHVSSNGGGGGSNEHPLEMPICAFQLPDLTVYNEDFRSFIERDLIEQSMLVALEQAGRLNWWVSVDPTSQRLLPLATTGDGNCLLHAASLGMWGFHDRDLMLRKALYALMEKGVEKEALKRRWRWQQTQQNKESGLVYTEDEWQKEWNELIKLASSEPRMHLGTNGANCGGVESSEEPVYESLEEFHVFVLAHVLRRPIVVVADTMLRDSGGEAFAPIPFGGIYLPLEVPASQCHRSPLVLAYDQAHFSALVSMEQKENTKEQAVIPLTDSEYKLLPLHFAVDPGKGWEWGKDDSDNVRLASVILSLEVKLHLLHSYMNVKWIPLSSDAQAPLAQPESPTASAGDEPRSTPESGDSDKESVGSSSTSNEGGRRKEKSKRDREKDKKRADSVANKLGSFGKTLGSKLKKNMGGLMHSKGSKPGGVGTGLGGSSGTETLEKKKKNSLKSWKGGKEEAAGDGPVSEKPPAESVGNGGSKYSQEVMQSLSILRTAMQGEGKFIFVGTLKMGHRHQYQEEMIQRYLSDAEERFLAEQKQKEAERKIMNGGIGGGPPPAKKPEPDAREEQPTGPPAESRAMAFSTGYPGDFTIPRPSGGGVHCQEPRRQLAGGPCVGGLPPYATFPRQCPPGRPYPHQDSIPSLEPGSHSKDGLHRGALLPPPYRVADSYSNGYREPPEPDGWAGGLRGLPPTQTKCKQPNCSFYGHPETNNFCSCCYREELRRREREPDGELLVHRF", "method_in_brief": "as §1"}, "PRPF8": {"target": "PRPF8 (UniProt Q6P2Q9)", "method_in_brief": "as §1"}, "PSMD7": {"target": "T3, PSMD7 (UniProt P51665)", "T3 sequence (whole entry)": "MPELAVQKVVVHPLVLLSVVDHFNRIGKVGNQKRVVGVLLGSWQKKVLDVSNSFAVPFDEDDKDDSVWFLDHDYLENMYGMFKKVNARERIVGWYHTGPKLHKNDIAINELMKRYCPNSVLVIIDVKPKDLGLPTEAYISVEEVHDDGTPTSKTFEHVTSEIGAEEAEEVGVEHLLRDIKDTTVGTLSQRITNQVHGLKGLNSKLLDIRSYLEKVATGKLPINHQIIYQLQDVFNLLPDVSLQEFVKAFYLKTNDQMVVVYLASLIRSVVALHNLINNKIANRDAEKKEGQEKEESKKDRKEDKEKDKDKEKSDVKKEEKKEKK", "method_in_brief": "as §1"}, "UCHL1": {"target": "UCHL1 (UniProt P09936)", "sequence (P09936 whole entry, looked up)": "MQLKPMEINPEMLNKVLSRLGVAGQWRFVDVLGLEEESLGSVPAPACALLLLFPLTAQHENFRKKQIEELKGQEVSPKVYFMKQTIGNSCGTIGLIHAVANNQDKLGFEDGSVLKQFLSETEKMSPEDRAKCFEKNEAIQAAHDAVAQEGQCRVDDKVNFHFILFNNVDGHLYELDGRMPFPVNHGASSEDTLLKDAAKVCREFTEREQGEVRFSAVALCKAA", "method_in_brief": "as §1"}, "UCHL3": {"target": "T4, UCHL3 (UniProt P15374)", "T4 sequence (whole entry)": "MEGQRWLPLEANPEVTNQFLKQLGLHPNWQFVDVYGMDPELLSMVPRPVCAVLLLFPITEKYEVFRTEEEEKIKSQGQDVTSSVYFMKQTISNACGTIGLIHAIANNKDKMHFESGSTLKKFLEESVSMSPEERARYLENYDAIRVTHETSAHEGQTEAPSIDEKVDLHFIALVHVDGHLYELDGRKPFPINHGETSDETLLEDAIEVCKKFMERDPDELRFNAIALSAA", "method_in_brief": "as §1"}, "UCHL5": {"target": "T5, UCHL5 (UniProt Q9Y5K5)", "T5 sequence (whole entry)": "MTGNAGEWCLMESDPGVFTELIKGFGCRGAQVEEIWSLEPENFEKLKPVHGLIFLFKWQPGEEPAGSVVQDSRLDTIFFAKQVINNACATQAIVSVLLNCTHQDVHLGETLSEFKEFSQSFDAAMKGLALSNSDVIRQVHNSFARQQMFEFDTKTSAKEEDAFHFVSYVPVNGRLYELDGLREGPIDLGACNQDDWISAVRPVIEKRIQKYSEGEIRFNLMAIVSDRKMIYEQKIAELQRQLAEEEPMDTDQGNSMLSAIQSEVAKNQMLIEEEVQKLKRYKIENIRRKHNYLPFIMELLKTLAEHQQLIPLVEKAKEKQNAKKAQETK", "method_in_brief": "as §1"}, "USP10": {"target": "USP10 (UniProt Q14694)", "sequence (Q14694 whole entry)": "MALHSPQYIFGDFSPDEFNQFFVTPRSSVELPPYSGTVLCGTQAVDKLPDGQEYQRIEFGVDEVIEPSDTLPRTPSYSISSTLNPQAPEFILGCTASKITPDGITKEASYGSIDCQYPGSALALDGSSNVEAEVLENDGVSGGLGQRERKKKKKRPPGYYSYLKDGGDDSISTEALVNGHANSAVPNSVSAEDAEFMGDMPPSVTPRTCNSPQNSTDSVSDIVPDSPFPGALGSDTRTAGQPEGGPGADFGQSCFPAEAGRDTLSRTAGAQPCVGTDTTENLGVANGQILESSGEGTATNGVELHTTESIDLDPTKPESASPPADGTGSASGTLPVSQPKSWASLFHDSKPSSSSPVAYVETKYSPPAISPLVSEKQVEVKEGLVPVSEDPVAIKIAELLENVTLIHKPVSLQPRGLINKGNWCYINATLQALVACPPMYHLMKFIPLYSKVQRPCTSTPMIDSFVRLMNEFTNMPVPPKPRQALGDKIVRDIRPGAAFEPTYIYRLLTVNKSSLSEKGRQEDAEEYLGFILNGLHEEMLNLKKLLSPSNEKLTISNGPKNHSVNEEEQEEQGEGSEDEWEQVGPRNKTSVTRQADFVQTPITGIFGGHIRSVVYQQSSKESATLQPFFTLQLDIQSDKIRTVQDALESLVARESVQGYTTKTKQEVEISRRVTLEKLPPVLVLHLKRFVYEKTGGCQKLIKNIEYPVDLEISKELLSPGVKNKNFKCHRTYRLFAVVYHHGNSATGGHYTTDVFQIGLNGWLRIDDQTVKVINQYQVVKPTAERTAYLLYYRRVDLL", "method_in_brief": "as §1"}, "USP15": {"target": "T6, USP15 (UniProt Q9Y4E8)", "T6 sequence (whole entry)": "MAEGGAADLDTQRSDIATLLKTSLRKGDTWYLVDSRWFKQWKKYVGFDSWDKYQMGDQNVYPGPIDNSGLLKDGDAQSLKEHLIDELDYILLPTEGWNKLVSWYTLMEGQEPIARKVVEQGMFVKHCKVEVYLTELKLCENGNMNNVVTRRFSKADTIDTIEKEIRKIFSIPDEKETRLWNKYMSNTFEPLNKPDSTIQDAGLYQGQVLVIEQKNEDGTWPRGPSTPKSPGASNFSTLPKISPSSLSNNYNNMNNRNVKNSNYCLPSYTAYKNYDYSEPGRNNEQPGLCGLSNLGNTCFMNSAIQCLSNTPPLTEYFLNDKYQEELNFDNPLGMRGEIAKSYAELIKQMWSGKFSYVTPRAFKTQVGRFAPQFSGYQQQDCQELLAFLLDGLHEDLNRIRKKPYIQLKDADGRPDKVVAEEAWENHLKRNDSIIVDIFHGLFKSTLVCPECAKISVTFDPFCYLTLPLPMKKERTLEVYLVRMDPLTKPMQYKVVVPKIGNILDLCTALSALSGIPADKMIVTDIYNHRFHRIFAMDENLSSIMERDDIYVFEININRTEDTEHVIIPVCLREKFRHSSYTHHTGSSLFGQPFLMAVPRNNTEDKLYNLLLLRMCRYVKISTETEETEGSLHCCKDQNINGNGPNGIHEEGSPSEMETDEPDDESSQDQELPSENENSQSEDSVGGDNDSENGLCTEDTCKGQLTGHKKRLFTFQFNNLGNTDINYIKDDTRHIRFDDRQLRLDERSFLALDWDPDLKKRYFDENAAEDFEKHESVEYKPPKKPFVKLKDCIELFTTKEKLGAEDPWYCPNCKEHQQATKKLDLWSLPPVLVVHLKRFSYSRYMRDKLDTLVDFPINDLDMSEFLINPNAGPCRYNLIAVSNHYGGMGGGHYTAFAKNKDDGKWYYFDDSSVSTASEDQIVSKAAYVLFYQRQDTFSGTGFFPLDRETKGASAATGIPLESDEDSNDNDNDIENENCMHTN", "method_in_brief": "as §1"}, "USP16": {"target": "USP16 (UniProt Q9Y5T5)", "sequence (Q9Y5T5 whole entry, looked up)": "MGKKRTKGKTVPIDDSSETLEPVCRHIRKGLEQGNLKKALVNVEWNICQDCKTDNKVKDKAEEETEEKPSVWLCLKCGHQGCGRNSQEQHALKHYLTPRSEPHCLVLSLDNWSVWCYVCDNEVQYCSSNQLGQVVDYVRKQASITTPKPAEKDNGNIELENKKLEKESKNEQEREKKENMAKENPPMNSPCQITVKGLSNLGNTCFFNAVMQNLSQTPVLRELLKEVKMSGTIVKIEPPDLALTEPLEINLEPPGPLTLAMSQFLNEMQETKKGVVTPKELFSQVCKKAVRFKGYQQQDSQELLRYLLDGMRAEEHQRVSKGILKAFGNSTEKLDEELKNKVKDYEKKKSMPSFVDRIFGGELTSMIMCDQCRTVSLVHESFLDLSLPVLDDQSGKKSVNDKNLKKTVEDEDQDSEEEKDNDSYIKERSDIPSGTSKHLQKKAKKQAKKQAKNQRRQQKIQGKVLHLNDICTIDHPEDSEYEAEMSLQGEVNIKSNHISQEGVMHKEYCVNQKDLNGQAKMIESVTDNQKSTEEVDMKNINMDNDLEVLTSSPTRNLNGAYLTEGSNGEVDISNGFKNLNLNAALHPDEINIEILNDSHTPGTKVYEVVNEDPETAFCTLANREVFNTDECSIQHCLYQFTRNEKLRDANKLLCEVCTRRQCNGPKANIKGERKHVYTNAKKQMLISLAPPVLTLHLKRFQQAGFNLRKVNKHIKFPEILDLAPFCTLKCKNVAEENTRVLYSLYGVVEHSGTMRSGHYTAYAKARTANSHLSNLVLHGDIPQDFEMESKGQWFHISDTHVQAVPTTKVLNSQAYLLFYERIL", "method_in_brief": "as §1"}}, "note": "Values without a mark were called inactive."}
{"compound": "COc1ccc(-c2csc(NC(=O)CCl)n2)cc1", "values": [{"measurement": "log2 ratio of Biotin-Ahx-Ub-VS probe labelling", "setting": "OTUD6B", "value": -0.417}, {"measurement": "log2 ratio of Biotin-Ahx-Ub-VS probe labelling", "setting": "OTUD7B", "value": -0.639}, {"measurement": "log2 ratio of Biotin-Ahx-Ub-VS probe labelling", "setting": "PRPF8", "value": 0.0611}, {"measurement": "log2 ratio of Biotin-Ahx-Ub-VS probe labelling", "setting": "PSMD7", "value": -0.221}, {"measurement": "log2 ratio of Biotin-Ahx-Ub-VS probe labelling", "setting": "UCHL1", "value": "-1.27 (active)"}, {"measurement": "log2 ratio of Biotin-Ahx-Ub-VS probe labelling", "setting": "UCHL3", "value": -0.274}, {"measurement": "log2 ratio of Biotin-Ahx-Ub-VS probe labelling", "setting": "UCHL5", "value": "-3.29 (active)"}, {"measurement": "log2 ratio of Biotin-Ahx-Ub-VS probe labelling", "setting": "USP10", "value": -0.17}, {"measurement": "log2 ratio of Biotin-Ahx-Ub-VS probe labelling", "setting": "USP15", "value": -0.394}, {"measurement": "log2 ratio of Biotin-Ahx-Ub-VS probe labelling", "setting": "USP16", "value": -0.287}]}
